Measured values reported in PubChem BioAssay (Tox21).
Results filed as inconclusive are left out. Activity calls are given as the source filed them. Calls come from the whole dose curve.

Key:
[1] = target: Acetylcholinesterase (Homo sapiens) (UniProt P22303); test: Acetylcholinesterase (AChE) small molecule antagonists: colormetric cell-based qHTS assay (AID 1347395); note: nearly all actives have a fitted effect of over 30% in size
Procedure, shortened: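 Colorimetric read-out: DTNB detects thiocholine released when cellular AChE in SH-SY5Y cells hydrolyses acetylthiocholine. Cells attached overnight, received compound for 30 min at 37 C, then substrate mix for 90 min at 37 C.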

[2] = target: Acetylcholinesterase (Homo sapiens) (UniProt P22303); test: Acetylcholinesterase (AChE) small molecule antagonists: enzyme-based qHTS assay (AID 1347397); details: Potency: AChE enzyme activity inhibition; outcome: AChE enzyme activity inhibition; note: nearly all actives have a fitted effect of over 55% in size
Procedure, shortened: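 Tox21 library chemicals are tested in qHTS format against recombinant human AChE. The enzyme, dispensed at 50 mU/mL, sits with compound for 30 min at room temperature. A DTNB–acetylthiocholine cocktail follows, and colour is read after 10 min.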

[3] = target: Acetylcholinesterase (Homo sapiens) (UniProt P22303); test: Acetylcholinesterase (AChE) small molecule antagonists: fluorescence cell-based qHTS assay (AID 1347398); details: Potency: AChE activity; outcome: AChE activity; note: nearly all actives have a fitted effect of over 50% in size
Procedure, shortened: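 Cellular AChE inhibition: SH-SY5Y cells treated with test chemical for 30 min at 37 C, then acetylthiocholine hydrolysis followed over 40 min at room temperature via thiocholine-reactive Thiolite Green fluorescence (490/520 nm).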

[4] = target: Acetylcholinesterase (Homo sapiens) (UniProt P22303); test: Acetylcholinesterase (AChE) small molecule antagonists: enzyme-based qHTS assay with human liver microsomes (AID 1347399); details: Potency: qHTS inhibition; outcome: qHTS inhibition; note: nearly all actives have a fitted effect of over 60% in size
Procedure, shortened: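 Recombinant human AChE (50 mU/mL in the enzyme mix) and human liver microsomes (0.25 mg/mL final) were preincubated with compound and NADPH (0.25 mg/mL final) for 30 min at 37 C. Acetylthiocholine/DTNB was then added; thiocholine was read colorimetrically after 10 min at room temperature.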
% is set by controls: 0 for no effect and ±100 for the full control effect.

Sequence of Acetylcholinesterase (Homo sapiens) (P22303 whole entry, looked up): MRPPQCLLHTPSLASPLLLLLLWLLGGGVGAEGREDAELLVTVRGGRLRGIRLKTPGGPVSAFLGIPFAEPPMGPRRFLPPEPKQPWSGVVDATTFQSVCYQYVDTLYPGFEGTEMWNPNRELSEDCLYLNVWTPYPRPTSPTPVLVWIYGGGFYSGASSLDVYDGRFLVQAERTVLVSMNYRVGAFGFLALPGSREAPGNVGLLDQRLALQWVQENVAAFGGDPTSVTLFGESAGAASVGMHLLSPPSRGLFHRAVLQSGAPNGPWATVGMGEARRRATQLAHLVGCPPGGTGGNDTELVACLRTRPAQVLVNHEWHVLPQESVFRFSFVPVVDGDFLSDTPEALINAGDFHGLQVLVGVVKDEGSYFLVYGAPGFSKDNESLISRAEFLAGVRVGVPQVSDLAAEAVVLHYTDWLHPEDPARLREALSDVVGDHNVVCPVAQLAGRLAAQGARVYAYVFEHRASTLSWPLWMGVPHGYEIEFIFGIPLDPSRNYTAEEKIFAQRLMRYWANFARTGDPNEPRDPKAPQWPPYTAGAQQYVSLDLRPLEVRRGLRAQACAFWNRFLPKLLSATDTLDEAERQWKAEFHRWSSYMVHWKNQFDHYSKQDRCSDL

Clc1sc(Cl)c(Cl)c1Cl
inactive: Potency [1] | Potency [2] | Potency [3] | Potency [4]

C=COCCCCO
inactive: Potency [1] | Potency [2] | Potency [3] | Potency [4]

CC(C)COC(=O)/C=C/c1ccccc1
inactive: Potency [1] | Potency [2] | Potency [3] | Potency [4]

CC(C)CC(=O)CC(C)C
inactive: Potency [1] | Potency [2] | Potency [3] | Potency [4]

Cc1ccc(Br)cc1
inactive: Potency [1] | Potency [2] | Potency [3] | Potency [4]

CCCCOCCOCCOC(=O)CCCCC(=O)OCCOCCOCCCC
inactive: Potency [1] | Potency [2] | Potency [3] | Potency [4]

O=C(CC(=O)c1ccccc1)c1ccccc1
inactive: Potency [1] | Potency [2] | Potency [3] | Potency [4]

CC(=O)OCc1ccco1
inactive: Potency [1] | Potency [2] | Potency [3] | Potency [4]

CCCCCCCCCCCCCCCBr
inactive: Potency [1] | Potency [2] | Potency [3] | Potency [4]

Cc1ccc(Cl)cc1
inactive: Potency [1] | Potency [2] | Potency [3] | Potency [4]

O=C(O)c1cc(N=Nc2ccc(S(=O)(=O)Nc3ccccn3)cc2)ccc1O
inactive: Potency [1] | Potency [2] | Potency [3] | Potency [4]

CCCCCCCCCCCO
inactive: Potency [1] | Potency [2] | Potency [3] | Potency [4]

Cc1ccc(O)c(C(=O)c2ccccc2)c1
inactive: Potency [1] | Potency [2] | Potency [3] | Potency [4]

CCOC(N)=O
inactive: Potency [1] | Potency [2] | Potency [3] | Potency [4]

CC(C)c1ccc2ncccc2c1
inactive: Potency [1] | Potency [2] | Potency [3] | Potency [4]

CCc1ccc(C(c2ccc(CC)cc2)C(Cl)Cl)cc1
inactive: Potency [1] | Potency [2] | Potency [3] | Potency [4]

C=CCSSCCC
inactive: Potency [1] | Potency [2] | Potency [3] | Potency [4]

CCOc1cccc(-n2cc(C(=O)N3CCN(c4cc(C(=O)O)c5ccccc5c4)CC3)nc2-c2ccc(C)cc2)c1
inactive: Potency [1] | Potency [2] | Potency [3] | Potency [4]

C[n+]1ccn(CCO)c1
inactive: Potency [1] | Potency [2] | Potency [3] | Potency [4]

Cc1occc1SSc1ccoc1C
inactive: Potency [1] | Potency [2] | Potency [3] | Potency [4]

N/C(=N\N=C\c1ccc(Cl)cc1)N/N=C/c1ccc(Cl)cc1
inactive: Potency [1] | Potency [2] | Potency [3] | Potency [4]

CCC(=O)Nc1cccc(N)c1
inactive: Potency [1] | Potency [2] | Potency [3] | Potency [4]

O=c1c(O)c(-c2ccc(O)c(O)c2)oc2cc(O)cc(O)c12
inactive: Potency [1] | Potency [2] | Potency [3] | Potency [4]

CC/C=C\CCOC(=O)c1ccccc1O
inactive: Potency [1] | Potency [2] | Potency [3] | Potency [4]

O=C(/C=C/c1ccccc1)OCc1ccccc1
inactive: Potency [1] | Potency [2] | Potency [3] | Potency [4]

COC(=O)N/N=C/c1c[n+]([O-])c2ccccc2[n+]1[O-]
inactive: Potency [1] | Potency [2] | Potency [3] | Potency [4]

OC1C(O)C(O)C(O)C(O)C1O (stereo not given)
inactive: Potency [1] | Potency [2] | Potency [3] | Potency [4]

O=C(O)c1nc(Cl)c(Cl)c(Cl)c1Cl
inactive: Potency [1] | Potency [2] | Potency [3] | Potency [4]

Cc1cccc(C)c1OCC(=O)N[C@@H](Cc1ccccc1)[C@@H](O)C[C@H](Cc1ccccc1)NC(=O)[C@H](C(C)C)N1CCCNC1=O
inactive: Potency [1] | Potency [2] | Potency [3] | Potency [4]

CC1=C(/C=C/C(C)=C/C=C/C(C)=C/C(=O)O)C(C)(C)CCC1
inactive: Potency [1] | Potency [2] | Potency [3] | Potency [4]

Cc1cccc(C)c1OCC(C)N (stereo not given)
inactive: outcome [1] | outcome [2] | outcome [3] | outcome [4]

CN1CCCC1=O
inactive: Potency [1] | Potency [2] | Potency [3] | Potency [4]

CC1(C)C(=O)N(Cl)C(=O)N1Br
inactive: Potency [1] | Potency [2] | Potency [3] | Potency [4]

OC[C@@H](O)[C@@H](O[C@@H]1O[C@H](CO)[C@H](O)[C@H](O)[C@H]1O)[C@H](O)[C@@H](O)CO
inactive: Potency [1] | Potency [2] | Potency [3] | Potency [4]

C[Si]1(C)O[Si](C)(C)O[Si](C)(C)O[Si](C)(C)O1
inactive: Potency [1] | Potency [2] | Potency [3] | Potency [4]

CC(=O)O[C@@H]1CC2C3CCc4cc(OC(=O)c5ccccc5)ccc4C3CCC2(C)[C@H]1OC(C)=O (stereo not given in full)
inactive: Potency [1] | Potency [2] | Potency [3] | Potency [4]

CCCCCC[C@@H](O)C/C=C\CCCCCCCC(=O)O
inactive: Potency [1] | Potency [2] | Potency [3] | Potency [4]

COC=O
inactive: activity, negative = inhibition [1] 2.05% [at 10.5 µM] | activity change, negative = inhibition [2] 0.267% [at 10.5 µM] | activity change, negative = inhibition [3] -1.7% [at 10.5 µM] | activity change, negative = inhibition [4] 0.679% [at 10.5 µM]

Cc1cnc(NC(=O)C2=C(O)c3ccccc3S(=O)(=O)N2C)s1
inactive: Potency [1] | Potency [2] | Potency [3] | Potency [4]

O=C(Nc1ncc([N+](=O)[O-])s1)c1cccs1
inactive: Potency [1] | Potency [2] | Potency [3] | Potency [4]

O=C(O)Cc1ccccc1Nc1c(Cl)cccc1Cl
inactive: Potency [1] | Potency [2] | Potency [3] | Potency [4]

CCCCN1C(=O)c2ccccc2C1=O
inactive: Potency [1] | Potency [2] | Potency [3] | Potency [4]

O=C(OCCOCCOCCOC(=O)c1ccccc1)c1ccccc1
inactive: Potency [1] | Potency [2] | Potency [3] | Potency [4]

Oc1ccc(C2(c3ccc(O)c(C4CCCCC4)c3)CCCCC2)cc1C1CCCCC1
inactive: Potency [1] | Potency [2] | Potency [3] | Potency [4]

C=C(C)C1CC=C(C)C(OC(C)=O)C1 (stereo not given)
inactive: Potency [1] | Potency [2] | Potency [3] | Potency [4]

CCCC/C=C/C=C\C=O
inactive: Potency [1] | Potency [2] | Potency [3] | Potency [4]

Cc1ccc(C)o1
inactive: Potency [1] | Potency [2] | Potency [3] | Potency [4]

CC[C@H](C)C(=O)O[C@H]1C[C@@H](C)C=C2C=C[C@H](C)[C@H](CC[C@@H]3C[C@@H](O)CC(=O)O3)[C@H]21
inactive: Potency [1] | Potency [2] | Potency [3] | Potency [4]

OCCN(CCO)c1cccc(Cl)c1
inactive: Potency [1] | Potency [2] | Potency [3] | Potency [4]

Fc1ccc(Br)cc1
inactive: Potency [1] | Potency [2] | Potency [3] | Potency [4]

COC1=C(OC)C(=O)C(CCCCCCCCCCO)=C(C)C1=O
inactive: Potency [1] | Potency [2] | Potency [3] | Potency [4]

COC(=O)c1ccc(O)cc1
inactive: Potency [1] | Potency [2] | Potency [3] | Potency [4]

CCCCC(CC)COC(=O)COc1ccc(Cl)cc1C (stereo not given)
inactive: Potency [1] | Potency [2] | Potency [3] | Potency [4]

CC1(O)CSC(C)(O)CS1 (stereo not given)
inactive: Potency [1] | Potency [2] | Potency [3] | Potency [4]

CC(C)=CCCC(C)CC(=O)O (stereo not given)
inactive: Potency [1] | Potency [2] | Potency [3] | Potency [4]

CC[C@H](NC(C)C)[C@H](O)c1ccc(O)c2[nH]c(=O)ccc12
inactive: Potency [1] | Potency [2] | Potency [3] | Potency [4]

O=C(CCCCCCCCC#CI)Oc1ccccc1
inactive: Potency [1] | Potency [2] | Potency [3] | Potency [4]

Cc1cccc(C)c1C
inactive: Potency [1] | Potency [2] | Potency [3] | Potency [4]

CC/C(C)=N\O[Si](C)(O/N=C(\C)CC)O/N=C(\C)CC
inactive: Potency [1] | Potency [2] | Potency [3] | Potency [4]

COC(=O)c1nc(Cl)c(Cl)nc1N
inactive: Potency [1] | Potency [2] | Potency [3] | Potency [4]
